Bioassay records deposited in PubChem by several laboratories.
HTR2A ag: mouse HTR2A agonism via beta-arrestin recruitment. P35363. CHO-K1 mHTR2A beta-arrestin complementation, luminescence; percent of 30 µM serotonin response. activation, % at 7.6 µM. hit rate 0.66% among 360,000. AID 624169;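 active means activation above a run cutoff, the mean activation of all tested compounds plus 3 SD, cut at about 14% in these data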;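 further: 0% = plate median of compound wells and 100% = 30 µM serotonin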
TLR9-MyD88 block: blocks human TLR9 binding to MyD88; Q9NR96+Q99836; CHO BLA complementation TLR9-MyD88, CCF4 FRET ratio; inhibition, % at 4.98 µM; hit rate 0.21% among 340,000; AID 504734;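 active means inhibition above the mean over all tested compounds plus 3 SD, cut at about 21% in these data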;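 further: 0% = DMSO only wells and 100% = clavulanate BLA inhibitor control wells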
LANA-H2B inh: blocks KSHV LANA binding to histone H2A/H2B; cell-free LANA-H2A/H2B peptide, fluorescence polarization; inhibition, % (concentration not given with the values); hit rate 0.6% among 320,000; Q9QR71; in the data active means inhibition mostly above about 10%, no sharp cut-off; inactive means mostly below about 6.7%
NOD2-RIPK2 inh: NOD2-RIPK2 protein interaction inhibition. hit rate 0.38% among 360,000. inhibition, % at 4.98 µM. AID 624267. CHO BLA complementation NOD2-RIPK2, CCF4 ratio. O43353; in the data active means inhibition above about 21%;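 further: 0% = vehicle only and 100% = reference blocker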
TLR4 MyD88 comp: TLR4-MyD88 interaction inhibition in cells | O00206+Q99836 | inhibition, % at 8.4 µM | hit rate 0.18% among 200,000 | HeLa CL3-4 TLR4/MyD88 BLA complementation, FRET ratio | AID 861; in the data active means inhibition above about 25%;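 further: 0% = vehicle and 100% = reference inhibitor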
Rtt109 Vps75: C. albicans Rtt109 histone acetyltransferase inhibition; Q5AAJ8; purified Rtt109/Vps75, ThioGlo CoA-SH fluorescence, 4 h; inhibition, % at 34.9 µM; hit rate 0.16% among 330,000; AID 540336;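 active means inhibition of at least 50% in every replicate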
Active calls of the source: *; . = no result shown. Shown are actives, neighbours in structure and some others; about 1.8% of the full set was active somewhere.

SMILES	HTR2A ag	TLR9-MyD88 block	LANA-H2B inh	NOD2-RIPK2 inh	TLR4 MyD88 comp	Rtt109 Vps75
CC(C)Nc1nc(NCCN2CCCC2)c2sc(-c3ccccc3)cc2n1	-3	.	.	1	.	.
CCOC(=O)C1CCN(Cc2cnc(Oc3ccc(OC)cc3)s2)CC1	22*	1	5	-7	-5	0
CCCOC(=O)NC(CC)COC(=O)Nc1cc(C)ccc1C (stereo unspecified)	-1	-3	46*	0	5	-6
COc1ccc(-c2nc3cc(C)c(Br)c(C)n3c2Cc2ccsc2)cc1OC	-2	.	.	-4	.	.
O=C(OC1CCOC1=O)c1cc(S(=O)(=O)N2CCOCC2)c(Cl)cc1Cl (stereo unspecified)	1	0	-1	0	.	2
CC(C)C1C(=O)N(Cc2cn(CCC3OCCO3)nn2)CCS(=O)(=O)N1Cc1ccc(-c2ccccc2Cl)cc1 (stereo unspecified)	-3	.	.	-3	.	.
CCOc1ccc(N2C(=O)CSC2c2ccncc2)cc1 (stereo unspecified)	3	1	-1	-16	-13	63*
Cc1ccccc1-n1nc(C)c(N=O)c1N	-1	7	30*	-2	3	6
COc1ccc(C2NC(=O)C(C#N)=C(S)N2c2ccc(C)cc2)cc1OC (stereo unspecified)	0	-15	1	-1	1	24
Cn1c(=O)c(Nc2ccc(Cl)cc2)c2c3c(cccc31)C(=O)c1ccccc1-2	.	.	66*	.	10	.
Cn1ncc(Cl)c1C(=O)Nc1nnc(C2CC2)s1	-1	1	1	-10	.	-9
COc1cccc(CNC(=O)c2ccccc2-c2ccccc2C(=O)O)c1	2	-6	2	-5	.	7
CCNC(=O)C1(C)CCN(C(=O)c2c(F)cccc2F)C1 (stereo unspecified)	-3	.	.	-7	.	.
O=C(Cc1ccc(F)cc1)Nc1cccc2cccnc12	-3	2	-9	-9	-4	63*
CCN(CC)C(=O)N1CCN(Cc2ccc3c(c2)OCO3)CC1	0	-11	-1	-8	-3	4
CCN(CC)c1ccc(-c2nn3c(-c4n[nH]c5c4CCC5)nnc3s2)cc1	35*	-6	1	14	-1	-7
O=C(Nc1ncc2c(n1)CC(c1ccco1)CC2=O)c1ccccc1 (stereo unspecified)	-3	-3	44*	-3	-3	1
COc1cc2c3c(c1OC)C(=O)CC3CCCC2 (stereo unspecified)	1	.	.	-16	.	.
COc1cc(OC)cc(C(=O)NC(C(=O)Nc2ccc3c(c2)OCO3)C(C)C)c1 (stereo unspecified)	8	-6	11*	-5	.	13
CCCc1c(C(=O)OCC)[nH]c2c1C(=O)CCC2	-3	-8	36*	-34	1	3
O=C(Nc1ccnn1C1CCN(C(=O)c2cccc(C(F)(F)F)c2)CC1)C1CC1	-2	4	17*	6	.	26
CC1(C(=O)Nc2cccc(Oc3ccccc3)c2)CCN1Cc1ccccc1OC(F)F (stereo unspecified)	-7	.	.	-8	.	.
COc1ccc(N2CCN(c3cncc(C)n3)CC2)cc1	12	.	.	-2	.	.
CC(=O)c1ccccc1C(=O)N1CCCC(CNC(=O)c2ccc(F)cc2)C1 (stereo unspecified)	-3	4	.	3	.	.
Cc1ccc(N(CC(=O)NCc2ccc(F)cc2)C(=O)CCC(=O)Nc2ccccn2)cc1C	0	2	26*	-25	.	4
SMILES	HTR2A ag	TLR9-MyD88 block	LANA-H2B inh	NOD2-RIPK2 inh	TLR4 MyD88 comp	Rtt109 Vps75
O=C(COc1ccccc1C(=O)O)Nc1ccc(SC(F)F)cc1	-1	2	-3	1	25*	2
CC(C)(C)Nc1c(C2CCNCC2)nc2c(OCc3ccccc3)cccn12	0	.	.	8	.	.
COc1cc(C(=O)Nc2ccc(NC(=O)C(C)C)nc2)cc(OC)c1OC	-2	1	15*	-3	.	0
Cc1ccnc(SCC(=O)Nc2sc3c(c2C#N)CCC(C(C)(C)C)C3)n1 (stereo unspecified)	1	-8	4	-2	-1	-3
CCc1nc(SCC(=O)NCC2CCCO2)c2c(=O)n(C)c(=O)n(C)c2n1 (stereo unspecified)	7	7	-15	7	.	-1
CCc1nc2ccc(C(=O)NCCN3CCOCC3)cn2c1N(C=O)Cc1ccc(OC)cc1	-5	.	.	-6	.	.
N#CC1=C(S)N(c2ccccc2)C(c2cccs2)NC1=O (stereo unspecified)	-2	-4	2	-9	-3	109*
CCCCNC(=O)C1c2ccccc2OCC(=O)N1Cc1ccccn1 (stereo unspecified)	-1	.	.	-4	.	.
COc1ccc(CN2CCC2(C)C(=O)Nc2ccc(OC)c(OC)c2)cc1 (stereo unspecified)	-3	.	.	-2	.	.
COc1ccc(-c2csc(C(NC(C)=O)c3ccccc3)n2)cn1 (stereo unspecified)	4	.	.	4	.	.
CCOC(=O)c1c(C)[nH]c(C(=O)CN2CC(C)OC(C)C2)c1C (stereo unspecified)	17*	3	0	-10	-15	1
CC(=O)Oc1ccccc1-c1nc(C)nc(N(C)C(C)=O)n1	2	1	44*	-5	14	1
COC(=O)c1ccccc1-c1c2ccc(=N)cc-2oc2cc(N)ccc12	-12	17	192*	17	.	-293
CCCS(=O)(=O)NC(=O)C1(C)CCCN(C(=O)Cc2ccc3ccccc3c2)C1 (stereo unspecified)	8	.	.	-8	.	.
CC(=O)c1ccc(N2CCN(S(=O)(=O)c3cn(C)cn3)CC2)cc1	13	-36	8.8*	1	.	-1
COc1ccc(NC(=O)C(c2ccc(C(F)(F)F)cc2)n2c(=O)c(-c3ccco3)nc3ccccc32)cc1 (stereo unspecified)	-3	.	.	-8	.	.
COc1ccccc1NC(=O)Cn1c(C)cc(=O)c2cccc(OC)c21	9	.	25*	-1	.	-5
CC[C@@H](C(=O)[C@@H](C)[C@@H](O)[C@H](C)[C@@H]1O[C@@H]([C@@H](CC)C(=O)O)CC[C@@H]1C)[C@H]1O[C@]2(C=C[C@@H](O)[C@]3(CC[C@@](C)([C@H]4CC[C@](O)(CC)[C@H](C)O4)O3)O2)[C@H](C)C[C@@H]1C	23*	1	.	-12	.	28
COc1ccc(CC(NC(C)=O)C(=O)NC2CCN(c3nc(C)cc(C)c3C#N)CC2)cc1 (stereo unspecified)	4	9	-1	1	-14	53*
COc1cccc(-c2ccc3c(N)c(C(=O)NC4CC4)sc3n2)c1	3	12	0	5	.	14
CCC(C(=O)OC)n1cnc2scc(-c3ccc(C)c(C)c3)c2c1=O (stereo unspecified)	-6	-7	-1	-1	.	-1
CC(=O)N1CCC(N2CCN(Cc3ccc(C)cc3)C(CCO)C2)CC1 (stereo unspecified)	-5	-2	77*	-11	2	-8
N#CC(=Cc1ccc(-c2ccccc2)cc1)C(=O)c1ccccc1	-5	.	.	0	.	.
Cc1cccc(C)c1NC(=O)CN(C)C(C)C(=O)NCC(=O)Nc1ccc(F)c(F)c1F (stereo unspecified)	-5	1	187*	-3	.	1
